The results in this text go back to PubChem BioAssay AID651780 (The Scripps Research Institute Molecular Screening Center, 2012).

Hit rate of the full screen: of about 2,400 compounds, about 1,800 (75%) were called active. Cut-off read from the data, not from the text of the source: active = inhibition above about 22%; inactive = the rest. So high a share suggests a set chosen from earlier hits. These entries were drawn from the full list.

A word on the inhibition: it is the change of the read-out against control, counted positive when it falls.

The assay is described as follows: calcium response inhibition in counter-screen line – cell-based, fluorescence, counter-screen for hTAAR1 antagonist project (AID 651780).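 Note: CHO-Ga16 host cells stimulated with ATP at an EC80 level; 0% = agonist EC80 plus vehicle and 100% = vehicle without agonist.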 The settings on record: counterscreen cell line, antagonist mode, at 3 µM, active compounds read high. Background: A counterscreen serves to expose hits that act by an unwanted route or on another target.
Regarding `COc1ccc(Cl)cc1NC(=O)CCS(=O)(=O)c1cc2c(cc1C)NC(=O)CO2`, the inhibition is 23.5% (active).
With `COc1ccc(CCNC2=C(Cl)C(=O)N(Cc3ccccc3)C2=O)cc1OC`, the inhibition was 31.3% (active).
The same measure for `CSCCC(NC(=O)COc1ccccc1)C(=O)OCCOc1ccc(Br)cc1` (stereo not given): 21.9% (active).
Next, `O=S1(=O)c2c(cccc2N2CCCCC2)O[C@H](COCc2ccccc2)CN1C1CC1`: 32.5% (active).
Next, `CNC(=O)c1ccsc1NC(=O)c1ccc(S(=O)(=O)N2CCc3ccccc32)cc1`: 32.3% (active).
In the case of `O=C(COC(=O)c1c2c(nc3ccccc13)CCCC2)c1ccc(Br)s1`, the inhibition was 20.1% (inactive).
The same measure for `CN(c1ccccc1)S(=O)(=O)c1cc(C(=O)Nc2nc3ccccc3[nH]2)ccc1Cl`: 39.7% (active).
Next, `O=C(NCCN1CCOCC1)c1ccc(/C=C2\Sc3ccccc3N(Cc3ccc(F)cc3)C2=O)cc1`: 35.2% (active); `C[C@H](NC(=O)c1nc[nH]c1C(=O)NCC(=O)OC(C)(C)C)C(=O)OCc1ccccc1`: 23.6% (active).
Next, `COC(=O)Cc1nnn2c1[C@H](C)[C@H](c1ccccc1Br)OCC2`: 0.66% (inactive).
Turning to `OC(c1ccccc1)(c1ccccc1)C1CCN(CCCOc2ccc(-c3ccsc3)cc2)CC1`, the inhibition is 40.2% (active).
The same measure for `Cn1c(C(=O)NCCc2ccsc2)cc2c(=O)n(C)c3ccccc3c21`: 27.8% (active).
Next, `COc1ccc(OC)c2[nH]c(=O)c(CCNC(=O)C(=O)c3c[nH]c4ccccc34)cc12`: 26.8% (active); `O=C(CCc1ccccc1)Nc1cccc(-c2nnc(-c3ccco3)o2)c1`: 25.8% (active); `COc1cc(OC)cc(C(=O)OCC(=O)Nc2sccc2C(N)=O)c1`: 27.8% (active).
Regarding `O=C(Nc1ccc(-c2nnc(-c3ccccc3)o2)cc1)c1ccc(Br)o1`, the inhibition is 16% (inactive).
Take `CC(=O)n1cc([C@H]2C=C(C(=O)N3CCOCC3)O[C@@H](OCc3ccc(CO)cc3)C2)c2ccccc21`: the inhibition was 24.4% (active).
For `Cc1nc(N2CCN(c3ccccn3)CC2)c2c(C)c(C(=O)Nc3ccc(F)cc3)sc2n1`, the inhibition was 36.4% (active).
Next, `CCOc1cc(/C=N/NC(=O)c2cc(-c3ccccc3)nc3ccccc23)ccc1O`: 19% (inactive).
Consider `COc1ccc2[nH]c(=O)c(CN(Cc3cccnc3)S(=O)(=O)c3ccccc3F)cc2c1`, for which the inhibition is 34.9% (active).
The same measure for `COc1ccc(NC(=O)C2CCCN(S(=O)(=O)c3cccc4cccnc34)C2)cc1OC` (stereo not given): 29.3% (active); for `Cc1onc(-c2c(F)cccc2Cl)c1C(=O)Nc1cccc(S(=O)(=O)N2CCCCC2)c1`: 19.7% (inactive); for `CC(C)N(Cc1ccccc1)C(=O)COC(=O)c1ccccc1SCC(=O)N1CCCC1`: 30.8% (active).
For the compound `O=C(NCCN1CCOCC1)c1ccccc1N1C(=O)[C@@H]2Cc3c([nH]c4ccccc34)C(c3cccc(Cl)c3)N2C1=O` (stereo not given in full), the inhibition was 26.3% (active).
The same measure for `COc1cc(/C=C2/C(=O)ON=C2C)ccc1OCc1ccccc1F`: 57.1% (active); for `C=CCC[C@H](Cc1ccc(F)cc1)C(=O)OC[C@H](C)NC(=O)[C@H](CC=C)CC(=O)N(CCO)Cc1ccccc1`: 27.6% (active); for `COC(=O)C1=C(C)N(Cc2ccc(F)cc2)C(=S)NC1c1cccc(Cl)c1` (stereo not given): 23.3% (active).
The same measure for `CCOC(=O)C1=C(NC(=S)NC(=O)c2ccccc2)c2ccccc2CC1(C)C`: 24.8% (active); for `Cc1ccccc1NC(=O)Cc1nc(COC(=O)C(C)(C)Oc2ccc(Cl)cc2)cs1`: 33.4% (active).
Next, `Cc1ccc(-n2c(C)cc(/C=N\NC(=O)CC(=O)NC(C)C)c2C)cc1`: 7.15% (inactive); `O=C(OCC(=O)N(CCc1ccccc1)Cc1ccccc1)c1ccccc1[N+](=O)[O-]`: 33.2% (active); `COc1ccc(CCNC(=O)c2ccc(CS(=O)(=O)c3ccc(Br)cc3)o2)cc1OC`: 35% (active).
Regarding `COc1ccc(-c2cc(C(=O)N(C)Cc3ccc(OC)c(OC)c3OC)c3ccccc3n2)cc1OC`, the inhibition was 30.9% (active).
The same measure for `COc1ccc(C(=O)Nc2ccccc2C(=O)N/N=C/c2ccc(O)c(OC)c2)cc1`: 38.3% (active).
`C=CCc1cc(S(=O)(=O)c2ccc(O)c(CC=C)c2)ccc1O`: the inhibition is 18.2% (inactive).
Consider `CC(=O)c1ccccc1OCc1ccc(C(=O)c2ccccc2)cc1`, for which the inhibition was 27% (active).
The same measure for `COc1ccc(NC(=O)c2cc(-c3ccc(C)o3)nc3ccccc23)cc1`: 36.1% (active).
The same measure for `COc1ccc(S(=O)(=O)N(CC(=O)NCc2ccco2)c2ccc(F)cc2)cc1`: 19.3% (inactive).
On to `O=C(NCCN1C(=O)S/C(=C\c2cccnc2)C1=O)c1ccc(S(=O)(=O)N2CCCC2)cc1`, for which the inhibition was 13% (inactive).
For the compound `COc1ccc(CCNC(=O)C(=O)NCC2OCCN2S(=O)(=O)c2ccc(OC)c(C)c2)cc1` (stereo not given), the inhibition is 23.7% (active).
Next, `COC(=O)c1sccc1NC(=O)c1cc(OC)c(OC)c(OC)c1`: 21.3% (inactive); `O=C(COC(=O)c1ccccc1SCC(=O)N1CCCC1)Nc1ccccc1OC(F)F`: 27.2% (active); `O=C(N/N=C/c1ccc(Cl)c(Cl)c1)c1ccc2nc[nH]c2c1`: 27.9% (active).
The same measure for `CCc1ccc2c(c1)NC(=O)C2(C)Cc1ccc(OC(F)(F)F)cc1` (stereo not given): 4.79% (inactive); for `O=C(Oc1ccc(-c2nnco2)cc1)c1ccc(F)c(S(=O)(=O)N2CCOCC2)c1`: 32.8% (active).
Consider `CSc1ncnc2c1ncn2CC(=O)C1CCC2C3CCC4=CC(=O)CCC4(C)C3CCC12C` (stereo not given), for which the inhibition is 49.7% (active).
Next, `COc1ccc(CC(=O)Nc2c(C(N)=O)oc3ccccc23)cc1`: 22.3% (active); `CSC(=S)N/N=C/c1c[nH]c2ccccc12`: 19.5% (inactive); `Cc1ccc(C)c(N2CCN(C(=O)CCCCCn3c(=S)[nH]c4ccc(N5CCOCC5)cc4c3=O)CC2)c1`: 44.4% (active).
Next, `CCOc1ccc(NC(=O)N2CC=C(n3c(=O)[nH]c4ccccc43)CC2)cc1`: 19.3% (inactive); `Cc1cc(Br)ccc1NC(=O)c1cnc(N2CCN(c3ccccn3)CC2)c2ccccc12`: 38.4% (active); `CCNS(=O)(=O)c1ccc(CCC(=O)N2CCN(c3cc(Cl)ccc3C)CC2)cc1`: 37.1% (active).
Next, `COc1ccc(-c2nn(-c3ccccc3)cc2C(=O)Nc2nccs2)cc1OC`: 24.8% (active); `CSc1nc(-c2ccccc2)nc(C(Cl)Cl)n1`: -4.34% (inactive); `Cc1ccc(SCc2c(C(=O)N/N=C/c3cccnc3)nnn2-c2nonc2N)cc1`: 38.4% (active).
`O=C(O)c1ccc(NC(=O)c2cn(-c3ccccc3)nc2-c2ccc(Cl)cc2)cc1`: the inhibition was 36.1% (active).
The same measure for `Oc1ccc(/C=N/Nc2nc(-c3ccccc3F)nc3ccccc23)c(O)c1`: 38.2% (active); for `O=C(Nc1ccccc1-c1nnn(CC(=O)N2CCN(c3ccccc3)CC2)n1)c1cccs1`: 36.9% (active); for `Cc1ccc2c(c1)N(CC(=O)NCCc1ccc(Cl)cc1)C(=O)c1cccnc1O2`: 22.1% (active).
As for `COc1ccc(C(=O)Oc2ccc(-c3nnco3)cc2)cc1S(=O)(=O)N1CCOCC1`, the inhibition is 25.1% (active).
The same measure for `CSCCC(NC(=O)COc1ccccc1)C(=O)OCC(=O)c1cc2ccccc2o1` (stereo not given): 24.2% (active).
The same measure for `Cn1c2ccccc2c(=O)c2c(=O)n(Cc3ccco3)c(COc3ccccc3)nc21`: 21.8% (active); for `O=C(COC(=O)CCCSc1nc2ccccc2[nH]1)Nc1ccc(Oc2ccccc2)cc1`: 39.8% (active).
As to `COc1ccc(-c2cc(C(=O)N(C)Cc3ccccc3)c3ccccc3n2)cc1`, the inhibition was 27.7% (active).
Next, `O=c1[nH]c(CSc2ncc(-c3ccc(F)cc3)n2Cc2ccco2)nc2ccccc12`: 29.8% (active); `Clc1ccc(Nc2ncnc3c2nnn3Cc2ccccc2)cc1`: 9.4% (inactive).
The same measure for `Fc1ccc(/C=N/Nc2nc(-c3cccnc3)nc3ccccc23)cc1`: 25.1% (active).
The same measure for `CCC(=O)Oc1cccc(C(=O)Nc2ccc(-c3nnc(-c4ccco4)o3)cc2)c1`: 26.1% (active); for `CC(=O)Nc1ccc(NC(=O)COC(=O)C2CCC(C(C)(C)C)CC2)cc1` (stereo not given): 24.5% (active).
Turning to `O=S(=O)(c1cccs1)N1CCCc2nc(-c3ccc(Br)cc3)ccc21`, the inhibition was 33.3% (active).
The same measure for `N#Cc1cccc(NC(=O)COC(=O)c2ccccc2C(=O)c2ccc(Cl)c([N+](=O)[O-])c2)c1`: 36.1% (active); for `Cc1cccc(NC(=O)c2ccc(COc3ccccc3[N+](=O)[O-])o2)n1`: 15.8% (inactive).
Take `Nc1nonc1-n1nnc(C(=O)N/N=C/c2c[nH]c3ccccc23)c1-c1ccccc1`: the inhibition was 29.3% (active).
Next, `CCCCNc1c(-c2cccc(Sc3ccc(OC)cc3)c2)nc2ccccn12`: 42.4% (active); `CC(=O)N1CCN(C(=O)c2cc(-c3ccc(Cl)s3)nc3ccccc23)CC1`: 26.1% (active); `COc1cc(SC#N)ccc1N=Cc1c(C)[nH]n(-c2ccc(C)cc2)c1=O`: 87.2% (active).
The same measure for `COc1cc2ccccc2cc1C(=O)Nc1ccc(NC(=O)c2cccs2)cc1`: 27.7% (active); for `Cc1nn(-c2ccccc2)c(C)c1NC(=O)COC(=O)c1cc(Cl)ccc1O`: 32.8% (active).
`CCN1CCc2c(C#N)c(NCc3ccccc3)nc(NCCO)c2C1`: the inhibition is 5.04% (inactive).
Next, `Oc1ccccc1N1CCN(c2ncnc3sc(-c4ccccc4)cc23)CC1`: 30.2% (active); `O=C(CN1CCCSc2ccccc21)N1CCN(S(=O)(=O)c2cccc(F)c2)CC1`: 19.4% (inactive); `O=C(NCC1CCCO1)c1cc2c([nH]c3ccccc32)c(-c2ccc(F)cc2)n1` (stereo not given): 30.9% (active).
The same measure for `CC(C)Oc1cc(F)ccc1-c1cc(C(=O)Nc2ccc(F)cc2)[nH]n1`: 26.3% (active); for `CC/C(=N/Nc1ccccc1)c1cnnc(SC)n1`: 16.8% (inactive); for `Cc1cc(C(C)(C)C)oc1C(=O)N(CC(=O)NC1CCCC1)Cc1ccc(Cl)cc1`: 36% (active).
